Measurements: PubChem BioAssay AID489018 (Southern Research Specialized Biocontainment Screening …, 2010)
Hit rate of the full screen: of about 2,300 compounds, about 350 (15%) were called active. These entries were drawn from the full list. Results with a measured potency or affinity are listed apart. Unmarked numbers belong to inactive results. The rule behind the calls is not given here.

Assay: HepG2 cell cytotoxicity, dose response, cytotoxicity control for non-replicating M. tuberculosis project (AID 489018);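 note: HepG2 human liver cells; 100% = vehicle-treated cells and 0% = background signal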
Details: series mostly up to 20 µM; viability: at the top concentration

Compound	viability
CCOc1cc(-c2sc(Nc3cc(C)ccc3OC)n[n+]2-c2ccccc2)ccc1OC	100%
O=C(COc1ccc(Br)cc1)Nc1ccc([N+](=O)[O-])cn1	101%
CC(=O)Nc1ccc(NC(=O)c2cc([N+](=O)[O-])cc([N+](=O)[O-])c2)cc1	82.4%
O=C1/C(=C/C=C/c2ccccc2)Oc2c1ccc(O)c2CN1CCN(CCO)CC1	105%
CC(Oc1ccc2ccccc2c1)C(=O)NNC(=S)NC(=O)c1ccco1 (stereo not drawn)	112% [at 5 µM]
CCCOc1ccc(C(=O)NNC(=S)NC(=O)c2cccs2)cc1	74.2% [at 5 µM]
CCCOC(=O)c1ccc(NC(=O)c2ccc(Br)o2)cc1	104%
Clc1cccc(-c2ccc(CNCc3ccccn3)o2)c1	111% [at 5 µM]
Cc1cc(C)nc(-n2nc(C)cc2Nc2ccccc2)n1	89% [at 5 µM]
CCCc1cc(=O)n2[nH]c(C)c(-c3ccccc3)c2n1	105%
COc1cc(N=c2ssnc2Cl)cc(OC)c1OC	109%
CCN(CC)c1ccc(-c2sc(Nc3ccccc3)n[n+]2-c2ccc(F)cc2)cc1	81%
Cc1nn(-c2ccccc2)nc1C(=O)c1c(C)[nH]n(-c2ccccc2)c1=O	101%
O=C(Nc1ncc(Cc2ccccc2Cl)s1)C1=NCCN1	85.5%
O=C(NC1CCCCC1)c1nc2c(nnn2Cc2ccccc2Cl)c(=O)[nH]1	90.9%
CCOC(=O)N1CCC(N2CCCC(C(=O)c3ccc4cc(OC)ccc4c3)C2)CC1 (stereo not drawn)	81.3%
CNC(C)C#Cc1ccc2oc3cc(C)c(C)cc3c(=O)c2c1 (stereo not drawn)	81.7%
CCCCOC(=O)c1ccc(NC(=O)c2nn(C)cc2Br)cc1	92.6%
O=S1(=O)N=C(N/N=C/C=C/c2ccccc2)c2ccccc21	109% [at 5 µM]
Cc1ccc(/C=C2\SC(=S)N(C3CCS(=O)(=O)C3)C2=O)o1 (stereo not drawn)	99.9%
CC(C)c1nnc(NC(=O)c2c(O)c3cccc4c3n(c2=O)CCC4)s1	97.2% [at 5 µM]
O=C(NNC(=O)c1ccccc1F)c1ccc(-c2ccc(Cl)cc2)o1	104% [at 5 µM]
COC(=O)c1cn(NC(=O)c2cnccn2)c(=O)c2ccccc12	75.4%
CCOC(=O)c1cc(-c2c(Cl)cccc2Cl)no1	107%

Compound	viability
Cn1cnc([N+](=O)[O-])c1Sc1ccc([N+](=O)[O-])cc1	106% [at 5 µM]
Fc1ccc(-c2ccc(CNCc3ccccn3)o2)cc1Cl	109%
Clc1ccc(-c2ccc(CNCc3ccccn3)o2)cc1	96.1%
CCOC(=O)c1cc(COc2cc(Cl)cc(Cl)c2)on1	96.5%
Cc1cccc(OCC(=O)NNC(=O)c2cc3ccccc3oc2=O)c1	111%
O=C(COc1ccc2ccccc2c1)N/N=C/c1ccccn1	94.8%
Cc1cc(C)n2[nH]c(=O)c(N=Nc3cccc(Cl)c3)c2n1	99.3% [at 5 µM]
CN=C1S/C(=C\c2ccc(OCC(=O)OC)c(OC)c2)C(=O)N1C	94%
COc1cccc(OCCNC(=O)c2cc([N+](=O)[O-])cc([N+](=O)[O-])c2)c1	102%
Cc1n[nH]c(C)c1CCOc1ccc(C(C)C)cc1	77.2%
CC(C)c1ccc(OCC(=O)NNC(=O)c2cnccn2)cc1	97.1%
O=C(COC(=O)c1ccc(O)cc1O)c1ccc2c(c1)OCO2	104% [at 5 µM]
O=C1Nc2ccccc2/C1=C/C(=O)c1cccs1	103%
O=C(NN=C(Cc1ccccc1)Cc1ccccc1)c1ccncc1	98.5%
CCCCCn1c(=O)c2ccccc2n2c(CCl)nnc12	89.4% [at 5 µM]
CC(C)(C)Nc1nc(NC(C)(C)C)nc(-n2ccnc2)n1	108% [at 5 µM]
CN1/C(=C\C(=O)COC(=O)C2COc3ccccc3O2)C(C)(C)c2ccccc21 (stereo not drawn)	105% [at 5 µM]
Cc1cccc(-c2nnc3sc(-c4ccccc4C)nn23)c1	88.6%
Cc1cc(C)cc(OC(=O)CCN2C(=O)c3ccccc3C2=O)c1	104%
Cc1cc(N2CCN(c3ccccc3)CC2)nc(-n2nc(C)cc2C)n1	92.3% [at 5 µM]
CCOc1ccc(Nc2cc(C)nc(-n3nc(C)cc3C)n2)cc1	79.6%
Cc1cc(N2CCC(C)CC2)nc(-n2nc(C)cc2C)n1	96.4% [at 5 µM]
COc1ccc(/C=N/Nc2cc(C)nc(-n3nc(C)cc3C)n2)c(OC)c1	98.1% [at 5 µM]
Cc1ccc(NC(=O)ON=C2CCCC2)cc1	75.1%

Compound	viability
Cc1cc(NC(=O)C2CCCCC2)n(-c2nc3ccccc3[nH]2)n1	117% [at 5 µM]
O=C(OCn1nnc2ccccc2c1=O)c1cccs1	111% [at 5 µM]
COc1cc(/C=N/NC(=O)c2ccncc2)ccc1OC(=O)c1cccc(F)c1	105% [at 5 µM]
O=C(NCCCN1CCOCC1)c1c(O)c2cc(Br)cc(Br)c2[nH]c1=O	75.9%
CC(C)Cc1nnc(NC(=O)CCS(=O)(=O)c2ccc(Cl)cc2)s1	99.2%
C=CCNc1nnc(Sc2ncccc2[N+](=O)[O-])s1	108%
Cc1cccc(OC(=O)c2sc3ncn(C)c(=O)c3c2C)c1	97.7%
COc1cccc(N2C(=O)NC(=O)/C(=C/c3ccc([N+](=O)[O-])s3)C2=O)c1	87.9%
CCCc1nnc(NC(=O)c2cc3ccccc3oc2=O)s1	97.8%
CCc1ccc(OCC(=O)Nc2ccncc2)c(Br)c1	93.6% [at 5 µM]
CC(C)(C)c1ccc(C(=O)Nc2nnc(C3=COCCO3)o2)cc1	93.6% [at 5 µM]
O=C(Nc1nnc(C2=COCCO2)o1)c1ccc(Cc2ccccc2)cc1	99.9%
CCOc1ccc(C(=O)Nc2nnc(C3=COCCO3)o2)cc1	85.8%
Cc1ccccc1C(=O)Nc1nnc(-c2ccco2)o1	94.8%
O=C(CCS(=O)(=O)c1ccccc1)Nc1nnc(-c2ccco2)o1	90.4%
Cc1ccsc1C(=O)OCC(=O)Nc1nnc(-c2ccccc2)o1	102%
Cc1cc(C(=O)COc2cccc3cccnc23)c(C)n1C	94.5%
CN(O)/C=c1/ccc2c(n1)C(=O)C=CC=2	85.6%
Cc1ccc(-c2cc(C(F)F)nc(S(C)(=O)=O)n2)cc1	106%
CN1C(=O)NC(=O)/C(=C/c2ccc([N+](=O)[O-])s2)C1=O	87.8%
CC1Cc2cc(/C=C3/SC(=S)NC3=O)ccc2O1 (stereo not drawn)	88%
COc1ccc(S(=O)(=O)N(C(C)=O)c2ccc(OC(C)=O)c3ccccc23)cc1[N+](=O)[O-]	96.7%
Cc1ccccc1Nc1c(-c2ccccn2)nc2ccccn12	99.6% [at 5 µM]
O=C(CCN1CCOCC1)c1ccc(Br)cc1	85.7%

Compound	viability
O=c1[nH]c(O)c(/C=C2/C=CC(c3cc(Cl)ccc3Cl)=N2)c(=O)[nH]1	106%
CCOC(=O)C1(O)CC(C)=NN1C(=O)c1cccc(Br)c1 (stereo not drawn)	90.3%
CCOC(=O)Cc1cc(=O)n2[nH]cc(-c3ccc(Cl)cc3)c2n1	85.6%
CN(C)CCOc1nc(-c2ccccc2)nc2c1oc1ccccc12	107% [at 5 µM]
COc1ccc(CN2C(=O)/C(=C/c3ccncc3)SC2=S)cc1	89.6%
Cc1ccccc1OCC(=O)OCC(=O)c1ccc[nH]1	105%
Cc1cc(CC(C)C)n(-c2nc3ccccc3c(=O)n2OCC(N)=O)n1	85%
O=C1/C(=C/c2ccccn2)COc2ccccc21	96.3%
Cc1ccc(OCC(=O)OCc2c(C)noc2C)cc1C	107%
COc1cc(N=c2ssnc2Cl)cc(OC)c1	101%
COc1cc(OC)nc(-n2ncc(Br)c(Br)c2=O)n1	88.1% [at 5 µM]
Cc1ccc(NC(=O)COCC(=O)Nc2ccc(C)cc2)cc1	98.9%
Cc1ccc(OCC(=O)Nc2ccc([N+](=O)[O-])cc2)cc1	96.2%
CC(=O)OCCN(C)c1cc(SC(C)C)c2nonc2c1[N+](=O)[O-]	97.2%
CC(=O)OCCNc1cc(SCc2ccco2)c2nonc2c1[N+](=O)[O-]	95.5%
Cc1cccc(Cc2cnc(NC(=O)C3=NCCN3)s2)c1	107% [at 5 µM]
S=C1SCN(Cc2cccnc2)CN1Cc1ccccc1	97.6%
O=C1N(c2ccc3c(c2)OCCO3)C(c2ccccc2)C1(F)F (stereo not drawn)	98.1%
COc1ccc(CNC(=O)c2cc3cccc(O)c3oc2=N)cc1	104%
Clc1ccc(CN2C3=NCCCN3c3ccccc32)cc1	92.4%
COc1ccccc1NC(=O)C(=O)/C=C(\O)c1ccccc1	96%
COc1ccc(NC(=O)c2ccc(-c3ccc([N+](=O)[O-])cc3)o2)cc1OC	88.5%
Cc1nnc(NC(=O)c2ccc3ccccc3c2)o1	112%
O=C(Nc1nnc(C2=COCCO2)o1)c1ccc(F)cc1	110% [at 5 µM]

Compound	viability
CCCCCCOC(=O)C(C#N)c1nc2ccccc2nc1N1CCN(CC)CC1 (stereo not drawn)	98.2% [at 5 µM]
CCCNC(=O)NC(=O)COc1ccc(-c2ccc(C#N)cc2)cc1	102%
Cc1cccc(OC(=O)c2ccc3nccnc3c2)c1	107%
O=C1CC(=O)CC(c2ccccc2)C1	110%
CCOC(=O)CN1NC2(CCCC(C)C2)NC1=S (stereo not drawn)	99.3%
CCOC(=O)COc1ccc2c(=O)c(-c3ccccc3)coc2c1	95.6%
O=C(N/N=C/c1ccc(OC(=O)c2cccs2)cc1)c1ccccn1	100% [at 5 µM]
O=c1oc(-c2ccccc2[N+](=O)[O-])nc2ccccc12	112%
CN(/N=C/c1ccc([N+](=O)[O-])o1)c1ccccc1	103%
Nc1nc2ccccc2n1CCOc1ccc(Br)cc1	99.2% [at 5 µM]
Cc1c(C(=O)NNC(=O)c2csc(N3CCOCC3)n2)oc2ccccc12	85.8%
O=C(N/N=C/C=C/c1cccc([N+](=O)[O-])c1)c1ccncc1	102%
O=C(Nc1nccs1)c1cc2cc(Cl)ccc2oc1=O	73.2%
CCCCCn1nnc2c(=O)oc3ccccc3c21	105%
Cc1cc(=O)[nH]c(-n2nc(C)cc2C)n1	102% [at 5 µM]
O=C(Nc1ccc(-c2nc3ccccc3c(=O)o2)cc1)c1ccco1	102% [at 5 µM]
COc1ccc(C(O)CNc2ccc(C)cc2)cc1 (stereo not drawn)	78.7%
CC(C)Oc1ccc(CNC(=O)Oc2ccccc2)cc1	102%
COc1ccc(C(C)NC(=O)CCc2ccccc2)cc1 (stereo not drawn)	93.5%
Cc1cc(OCCOCCNCc2ccccc2)ccc1C(C)C	92.4% [at 5 µM]
Cn1c(CNc2ccccc2O)nc2ccccc21	93.3%
CCCCN1CCC(O)(c2ccccc2)C(C(=O)c2ccccc2)C1 (stereo not drawn)	98.1% [at 5 µM]
